PubChem BioAssay AID485297 (National Center for Advancing Translational Sciences (NCATS), 2010)
Hit rate of the full screen: of about 320,000 compounds, about 9,100 (2.8%) were called active. Roughly 3% stayed inconclusive and do not appear here. The list comes from a sample in which actives are over-represented; it also holds similar structures and randomly drawn compounds. A number with no mark means an inactive call. Calls follow the shape of the dose curve; as a rule, active = well fitted activation curve with a large enough effect; inconclusive = small, poorly fitted or top-dose-only effect; inactive = no such curve, though single readings can be large or run the other way.

experiment: qHTS Assay for Rab9 Promoter Activators; settings: Huh7 Rab9 promoter-luciferase reporter, luminescence, 24 h; series mostly up to 9.22 µM; activation, negative = inhibition: at the top concentration; also: nearly all actives have a fitted effect of over 60% in size; as to activation, negative = inhibition: % of control where 0% means no effect
Outline: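 Cell-based reporter: Huh7 stable for Rab9 promoter-driven luciferase, plated in reduced-serum medium with 10% FBS at 1500 cells/well, compound-treated 24 h at 37 °C, luminescence read after 10 min reagent.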
Potency is read from the fitted curve at half-maximal effect.

Structure (SMILES)	activation, negative = inhibition [%]	Potency
O=c1ccc2c(-c3ccccc3S(=O)(=O)O)c3ccc(O)c(O)c3oc-2c1O	-11.8	–
CC(=O)c1ccc(NC(=O)CSC(=S)N2CCCC2)cc1	12.2	–
Cc1ccc(Cn2ccc(NC(=O)C3C4CCC(C4)C3C(=O)O)n2)cc1 (stereo not given)	-0.0059	–
COC(=O)[C@@H]1CCCN1C(=O)c1cc(COc2cccc3cccnc23)on1	1.02	–
N#Cc1ccc(CSc2nnc3ccccn23)cc1	-32.1	–
CCN(CC(=O)Nc1cc(Cl)ccc1C)C(=O)CSCc1ccccc1	-2.39	–
COC(=O)c1cc(NC(=O)C2C3C=CC(C3)C2C(=O)O)cc(C(=O)OC)c1 (stereo not given)	-9.89	–
O=C(Nc1ccc2ccccc2c1)/C(=C\c1ccc2c(c1)OCO2)NC(=O)c1ccco1	-6.34	–
COc1ccc(-c2nnc3ccc(SCc4ccccc4)nn23)cc1	-1.55	–
COc1cc2c(cc1OC)CC1(CCCCC1)N=C2	-4.73	–
CSc1ccccc1NC(=O)COC(=O)CCCOc1ccc(C)cc1	-2	–
S=C(NCc1cccnc1)Nc1ccc(Cl)cc1Cl	2	–
O=C(NCc1cccnc1)c1nc(-c2cccs2)no1	7.62	–
CCOc1cccc(NC(=O)CC#N)c1	-2.84	–
Cc1cccc(NC(=O)c2ccccc2NC(=O)C(C)(C)C)n1	-0.972	–
N/C(=N\OC(=O)/C=C/c1ccccc1)c1ccc(Br)cc1	3.85	–
O=C(Nc1cc(C(F)(F)F)ccc1Cl)c1cc(C2CC2)on1	-1.69	–
CSc1ccccc1-c1nnc(-c2ccc(Cl)cc2)o1	–	3980 nM (active)
C/C(=N\NC(=O)c1nc(C)cc(C)n1)c1ccccc1	–	1780 nM (active)
CCOCCCn1c(SCC(=O)Nc2cc(OC)ccc2OC)nc2ccccc2c1=O	-1.67	–
CN(CC(=O)Nc1ccc(Cl)cc1)CC(=O)Nc1cccc2ccccc12	-4.32	–
CCOc1ncccc1C(=O)OCC(=O)N1c2ccccc2CC1C (stereo not given)	0.841	–
CN(C(=O)COC(=O)CCCc1c[nH]c2ccccc12)c1c(N)n(Cc2ccccc2)c(=O)[nH]c1=O	-3.62	–
O=C(COC(=O)CCCN1C(=O)c2cccc3cccc(c23)C1=O)NC1CCS(=O)(=O)C1 (stereo not given)	-1.11	–
CC(=O)c1sc(N/N=C/c2ccc(C(C)C)cc2)nc1C	–	794 nM (active)
O=C(NNC(=S)Nc1ccc(Br)cc1Cl)c1ccco1	–	2820 nM (active)
Cc1nn(Cc2ccccc2)c(C)c1C(=O)NCCCN1CCCC1=O	-2.83	–
CCOC(=O)c1c(C)[nH]c(C(=O)OCC(=O)c2ccc(OC)cc2OC)c1C	3.1	–

Structure (SMILES)	activation, negative = inhibition [%]	Potency
COc1ccc(/C(O)=C2/C(=O)C(=O)N(c3nc(C)c(C)s3)C2c2ccco2)cc1 (stereo not given)	0.749	–
O=C(N/N=C/c1c[nH]c2ccccc12)c1cc2ccccc2o1	-3.56	–
CCOc1ccc(NC(=O)Nc2cc(C)on2)cc1	–	1120 nM (active)
Cc1cccc(CSc2nnc(NC(=O)CSc3nnc(C)s3)s2)c1	0.771	–
O=C(Nc1cccc(S(=O)(=O)Nc2ccc(Cl)cc2)c1)c1ccc2c(c1)OCCO2	-21.3	–
COc1ccc(C(=O)Nc2ccccc2C(=O)N/N=C/c2ccc(O)c(OC)c2)cc1	-0.509	–
O=C(CCc1ccccc1)Nc1cccc(-c2nnc(-c3ccco3)o2)c1	2.91	–
N#Cc1ccc(OCC(=O)NC(=O)NC2CCS(=O)(=O)C2)cc1 (stereo not given)	-2.91	–
Cc1cccc(NC(=O)c2ccc3ccccc3n2)n1	–	3160 nM (active)
Nc1ccc(Nc2cc(O)c3ncccc3c2)cc1	-37.2	–
COc1ccc(CC(=O)c2ccc(O)cc2O)cc1OC	-1.28	–
Brc1ccc(-c2csc(N/N=C/c3ccc4c(c3)OCO4)n2)cc1	-5.19	–
O=C(c1cc(COc2c(F)cccc2F)on1)N1CCSCC1	–	3160 nM (active)
CCN(CC)CCN1C(=O)C(=O)/C(=C(/O)c2ccccc2)C1c1ccccc1F (stereo not given)	-0.0008	–
CC1CN/C(=C\C(=O)c2ccc(Br)cc2)C(=O)N1 (stereo not given)	–	501 nM (active)
Cc1cc(NC(=O)CSc2nc(C(C)C)nc3sc4c(c23)CCC(C)C4)no1 (stereo not given)	-1.16	–
CN(c1ccccc1)S(=O)(=O)c1cccc(NC(=O)Cc2ccc(Cl)cc2)c1	-4.08	–
Cc1ccc(C(=O)/C=C/Nc2ccc(S(=O)(=O)Nc3onc(C)c3C)cc2)cc1	2.91	–
CCCc1nnc(NC(=O)c2cc(OC)cc(OC)c2)s1	4.08	–
O=C1C=C(c2cccc(Br)c2)C[C@@H](c2ccc(F)cc2)C1	-7.46	–
COc1ccc2nc(N3CCN(C(=O)c4ccc([N+](=O)[O-])o4)CC3)sc2c1	26.3	–
Cc1ccc(S(=O)(=O)NCC(=O)Nc2ccc3c(c2)OCCO3)cc1	0.138	–
COc1ccc(S(=O)(=O)N(C)C)cc1NC(=O)CSc1ncccn1	0.741	–
O=S(=O)(c1ccc(SCc2ccccc2)nc1)N1CCCCCC1	-1.04	–
O=Cc1ccc(Oc2cccc(C(F)(F)F)c2)nc1	-3.19	–
O=C(COC(=O)CNC(=O)C1CCCCC1)NCc1ccccc1	0.266	–
O=C(Cc1nc2ccccc2[nH]c1=O)c1ccc(Cl)cc1	–	2000 nM (active)
